Consider eight compounds from PubChem BioAssay.

Calls of active or inactive are those of the source.

Assay [1] relates to PRMT1 (protein arginine N-methyltransferase 1). Put plainly: PRMT1 binders on small-molecule microarrays, primary screen, biochemical, small-molecule microarray, 635 nm fluorescence (AID 1088).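 Further: binding of Prmt1 protein to compounds spotted on small-molecule microarray slides.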 The conditions noted are these: small-molecule microarray binding, higher = more signal.
The nature of assay [2]: yeast growth modulation, basal conditions, primary screen, YJM789 clinical isolate, OD600, 24 h (AID 1089).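 Further: growth of clinical yeast isolate S. cerevisiae YJM 789 seeded 1000 cells per well; test concentration not given here.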 To be noted: S. cerevisiae YJM789 growth, higher = more signal, called active from +8 up or from −8 down.
Assay [3] can be described thus: fission yeast growth modulation, primary screen, strain 972, OD600, 24 h, no modulator (AID 1090).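 Further: basal condition with compound alone and no growth modifier present; test concentration not given here.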 To be noted: S. pombe 972 growth, higher = more signal, called active from +8 up or from −8 down.
Assay [4] can be described thus: S. cerevisiae growth modulation with rapamycin, primary screen, strain BY4716, OD600, 96 h (AID 1091). Further: test concentration not given here. To be noted: higher = more signal, called active from +8 up or from −8 down.
Assay [5] has as its target Torsin-1A-interacting protein 2 (Homo sapiens) (UniProt Q8NFQ8). As to the kind of experiment: LULL1 binders on small-molecule microarray, primary screen, cell lysate, human LULL1 lysate, 635/667 nm fluorescence (AID 1092).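 Further: probe is lysate of COS7 cells overexpressing human LULL1; score merges per-feature 667 nm fluorescence with signal-to-noise.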 To be noted: hLULL1 lysate binding, 635 nm fluorescence, higher = more signal.
The nature of assay [6]: E. coli growth modulation, two-sided OD650, primary screen, E. coli filamentation project, strain DRC41, 24 h (AID 1093).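 Further: MC1000 strain lacking acrAB efflux and sulA so SOS filamentation is blocked; test concentration not given here.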 To be noted: OD650, 24 h, higher = more signal, called active from +8 up or from −8 down.
Assay [7] is described as follows: small-molecule microarray binders of probe aLefty2, primary screen, biochemical, biotinylated probe, 635/667 nm fluorescence (AID 1094).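 Further: score merges spot fluorescence near 667 nm with spot signal-to-noise ratio.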 To be noted: higher = more signal.
Assay [8] relates to Noggin (protein binding on small-molecule microarray). As to the kind of experiment: Noggin binders on small-molecule microarray, primary screen, biochemical, 635/667 nm fluorescence (AID 1095).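 Further: score merges 667 nm feature fluorescence with signal to noise over triplicate slides.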 The conditions noted are these: 635 nm fluorescence, higher = more signal.
Assay [9] concerns the target Neurogenic locus notch homolog protein 3 (Homo sapiens) (UniProt Q9UM47). As to the kind of experiment: NOTCH3 binders on small-molecule microarray, primary screen, biochemical, 635/667 nm fluorescence (AID 1096). To be noted: NOTCH3 binding, 635 nm fluorescence, higher = more signal.
Assay [10] is described as follows: small-molecule microarray binders of probe aEGFR, primary screen, biochemical, biotinylated probe, 635/667 nm fluorescence (AID 1097).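 Further: probe is a biotinylated anti-EGFR antibody binding compounds printed on slides; score combines fluorescence near 667 nm and signal to noise of each spot.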 The conditions noted are these: higher = more signal.
The test system of assay [11] is Plasmodium falciparum Sir2 (PF13_0152, Sir2A). As to the kind of experiment: pfSir2 binders on small-molecule microarrays, primary screen, biochemical, small-molecule microarray, 635 nm fluorescence (AID 1098).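 Further: score merges spot fluorescence intensity with its signal-to-noise ratio.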 The conditions noted are these: small-molecule microarray binding, fluorescence 635 nm; higher = more signal.
The nature of assay [12]: small-molecule microarray binders of probe aDKK1, primary screen, biochemical, biotinylated probe, 635/667 nm fluorescence (AID 1099).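 Further: score merges 667nm spot fluorescence with signal to noise across triplicate slides; reference of the scale not given here.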 The conditions noted are these: higher = more signal.
The nature of assay [13]: small-molecule microarray binders of probe aCHRDL2, primary screen, biochemical, biotinylated probe, 635/667 nm fluorescence (AID 1100). The conditions noted are these: higher = more signal.
A short description of assay [14]: splicing luciferase reporter signal modulators, primary screen, spliceosome inhibition project, cell-based, HEK293, splice +/- reporter (AID 1101).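 Further: HEK293 cells carrying a splicing-competent luciferase reporter gene; test concentration not given here.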 To be noted: luminescence, 24 h, higher = more signal, called active from +8 up or from −8 down. In general terms: A reporter such as luciferase makes a cellular process visible.
Assay [15] deals with Fibroblast growth factor 10 (Homo sapiens) (UniProt O15520). Put plainly: FGF10 binders on small-molecule microarrays, primary screen, biochemical, small-molecule microarray, 635 nm fluorescence (AID 1102). To be noted: FGF10 binding, fluorescence 635 nm, higher = more signal.
Assay [16] deals with glycogen synthase kinase-3 (GSK3A per assay name; protocol says GSK3B). As to the kind of experiment: GSK3 binders on small-molecule microarrays, primary screen, biochemical, small-molecule microarray, 635 nm fluorescence, GSK3A (AID 1103). Further: the record names both GSK3A and GSK3B. To be noted: small-molecule microarray binding, fluorescence 635 nm; higher = more signal.
Assay [17] addresses Epidermal growth factor receptor (Homo sapiens) (UniProt P00533). As to the kind of experiment: EGFR binders on small-molecule microarrays, primary screen, biochemical, small-molecule microarray, 635 nm fluorescence (AID 1104).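 Further: score merges 667 nm emission intensity with spot signal to noise over triplicate slides.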 The conditions noted are these: EGFR binding, higher = more signal.
The target of assay [18] is Follistatin-related protein 3 (Homo sapiens) (UniProt O95633). Put plainly: FSTL3 binders on small-molecule microarrays, primary screen, biochemical, small-molecule microarray, 635 nm fluorescence (AID 1105).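 Further: score merges emission near 667 nm and signal to noise per printed spot across three slides.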 To be noted: FSTL3 binding, higher = more signal.
Assay [19] addresses Dickkopf-related protein 1 (Homo sapiens) (UniProt O94907). Put plainly: DKK1 binders on small-molecule microarrays, primary screen, biochemical, small-molecule microarray, 635 nm fluorescence scan (AID 1106).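 Further: score merges emission near 667 nm with signal to noise over three replicate slides.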 To be noted: DKK1 binding, higher = more signal.
For assay [20], the system named is Inhibin beta A chain (activin A). Put plainly: INHBA (activin A) binders on microarrays, primary screen, biochemical, small-molecule microarray, 635 nm fluorescence scan (AID 1107).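 Further: mouse activin A protein probed at 4.33 µg/mL on printed slides; score merges bound-protein fluorescence near 667 nm with spot signal-to-noise.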 The conditions noted are these: small-molecule microarray binding, higher = more signal.

Sequence of Follistatin-related protein 3 (Homo sapiens) (O95633 whole entry, looked up): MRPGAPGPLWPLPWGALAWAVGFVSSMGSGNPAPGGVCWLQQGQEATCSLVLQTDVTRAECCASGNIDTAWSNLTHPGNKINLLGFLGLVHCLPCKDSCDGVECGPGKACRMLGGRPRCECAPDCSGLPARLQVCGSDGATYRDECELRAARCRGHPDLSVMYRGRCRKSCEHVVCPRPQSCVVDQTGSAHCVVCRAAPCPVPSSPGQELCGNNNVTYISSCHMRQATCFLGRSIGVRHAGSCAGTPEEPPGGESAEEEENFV
Sequence of Fibroblast growth factor 10 (Homo sapiens) (O15520 whole entry, looked up): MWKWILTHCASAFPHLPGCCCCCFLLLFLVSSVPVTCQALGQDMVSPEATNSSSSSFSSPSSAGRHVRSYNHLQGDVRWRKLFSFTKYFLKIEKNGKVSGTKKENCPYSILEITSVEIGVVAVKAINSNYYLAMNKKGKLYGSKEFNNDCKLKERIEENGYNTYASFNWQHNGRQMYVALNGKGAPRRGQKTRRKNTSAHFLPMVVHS
Sequence of Torsin-1A-interacting protein 2 (Homo sapiens) (Q8NFQ8 whole entry, looked up): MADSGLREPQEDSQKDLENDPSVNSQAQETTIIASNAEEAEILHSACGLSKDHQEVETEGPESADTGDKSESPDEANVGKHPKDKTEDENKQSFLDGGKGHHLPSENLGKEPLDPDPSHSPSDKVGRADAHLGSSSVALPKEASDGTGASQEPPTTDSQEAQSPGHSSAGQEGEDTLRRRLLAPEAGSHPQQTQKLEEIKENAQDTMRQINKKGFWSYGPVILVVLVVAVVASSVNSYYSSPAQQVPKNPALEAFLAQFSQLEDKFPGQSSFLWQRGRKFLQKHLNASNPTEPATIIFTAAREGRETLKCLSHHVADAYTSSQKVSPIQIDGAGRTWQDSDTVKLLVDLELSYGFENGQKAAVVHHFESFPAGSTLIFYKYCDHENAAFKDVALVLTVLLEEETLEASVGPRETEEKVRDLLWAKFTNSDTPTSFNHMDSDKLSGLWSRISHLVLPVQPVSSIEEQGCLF
Sequence of Dickkopf-related protein 1 (Homo sapiens) (O94907 whole entry, looked up): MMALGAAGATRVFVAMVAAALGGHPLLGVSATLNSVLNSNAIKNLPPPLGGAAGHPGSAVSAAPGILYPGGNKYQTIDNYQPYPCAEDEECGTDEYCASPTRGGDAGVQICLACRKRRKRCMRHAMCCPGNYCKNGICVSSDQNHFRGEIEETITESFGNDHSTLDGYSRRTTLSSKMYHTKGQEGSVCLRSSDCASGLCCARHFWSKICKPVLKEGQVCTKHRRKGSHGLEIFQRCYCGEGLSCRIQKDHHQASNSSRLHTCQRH
Sequence of Epidermal growth factor receptor (Homo sapiens) (P00533 whole entry, looked up): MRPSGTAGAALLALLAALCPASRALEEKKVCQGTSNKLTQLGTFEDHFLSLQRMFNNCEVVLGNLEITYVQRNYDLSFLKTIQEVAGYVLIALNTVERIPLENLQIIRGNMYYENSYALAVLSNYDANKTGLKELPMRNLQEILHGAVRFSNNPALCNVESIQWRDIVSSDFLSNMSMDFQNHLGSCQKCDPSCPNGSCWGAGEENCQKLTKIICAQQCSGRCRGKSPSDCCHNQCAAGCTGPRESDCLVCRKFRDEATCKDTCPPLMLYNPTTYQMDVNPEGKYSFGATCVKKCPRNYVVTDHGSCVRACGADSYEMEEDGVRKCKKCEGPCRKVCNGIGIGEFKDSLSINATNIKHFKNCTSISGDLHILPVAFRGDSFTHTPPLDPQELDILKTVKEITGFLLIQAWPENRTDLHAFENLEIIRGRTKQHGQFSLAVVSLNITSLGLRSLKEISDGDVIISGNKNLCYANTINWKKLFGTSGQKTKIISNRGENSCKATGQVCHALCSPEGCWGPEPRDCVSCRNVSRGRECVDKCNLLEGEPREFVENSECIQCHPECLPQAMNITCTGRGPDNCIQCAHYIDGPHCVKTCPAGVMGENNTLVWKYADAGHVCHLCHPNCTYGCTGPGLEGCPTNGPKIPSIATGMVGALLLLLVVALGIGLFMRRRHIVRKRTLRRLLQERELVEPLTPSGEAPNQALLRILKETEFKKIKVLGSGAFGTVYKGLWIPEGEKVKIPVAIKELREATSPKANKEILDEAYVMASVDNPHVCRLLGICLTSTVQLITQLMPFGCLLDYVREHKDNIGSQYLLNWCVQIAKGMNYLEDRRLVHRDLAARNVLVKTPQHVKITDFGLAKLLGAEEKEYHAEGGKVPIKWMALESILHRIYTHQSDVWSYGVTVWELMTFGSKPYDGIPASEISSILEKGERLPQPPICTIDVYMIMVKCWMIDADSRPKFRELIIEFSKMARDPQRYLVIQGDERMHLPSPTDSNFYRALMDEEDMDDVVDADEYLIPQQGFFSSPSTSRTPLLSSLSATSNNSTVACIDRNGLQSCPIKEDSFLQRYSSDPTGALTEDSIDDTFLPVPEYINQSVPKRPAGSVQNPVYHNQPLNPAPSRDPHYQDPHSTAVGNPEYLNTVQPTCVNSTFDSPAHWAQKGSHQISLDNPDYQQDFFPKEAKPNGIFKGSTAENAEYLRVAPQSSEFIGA
Sequence of Neurogenic locus notch homolog protein 3 (Homo sapiens) (Q9UM47 whole entry, looked up): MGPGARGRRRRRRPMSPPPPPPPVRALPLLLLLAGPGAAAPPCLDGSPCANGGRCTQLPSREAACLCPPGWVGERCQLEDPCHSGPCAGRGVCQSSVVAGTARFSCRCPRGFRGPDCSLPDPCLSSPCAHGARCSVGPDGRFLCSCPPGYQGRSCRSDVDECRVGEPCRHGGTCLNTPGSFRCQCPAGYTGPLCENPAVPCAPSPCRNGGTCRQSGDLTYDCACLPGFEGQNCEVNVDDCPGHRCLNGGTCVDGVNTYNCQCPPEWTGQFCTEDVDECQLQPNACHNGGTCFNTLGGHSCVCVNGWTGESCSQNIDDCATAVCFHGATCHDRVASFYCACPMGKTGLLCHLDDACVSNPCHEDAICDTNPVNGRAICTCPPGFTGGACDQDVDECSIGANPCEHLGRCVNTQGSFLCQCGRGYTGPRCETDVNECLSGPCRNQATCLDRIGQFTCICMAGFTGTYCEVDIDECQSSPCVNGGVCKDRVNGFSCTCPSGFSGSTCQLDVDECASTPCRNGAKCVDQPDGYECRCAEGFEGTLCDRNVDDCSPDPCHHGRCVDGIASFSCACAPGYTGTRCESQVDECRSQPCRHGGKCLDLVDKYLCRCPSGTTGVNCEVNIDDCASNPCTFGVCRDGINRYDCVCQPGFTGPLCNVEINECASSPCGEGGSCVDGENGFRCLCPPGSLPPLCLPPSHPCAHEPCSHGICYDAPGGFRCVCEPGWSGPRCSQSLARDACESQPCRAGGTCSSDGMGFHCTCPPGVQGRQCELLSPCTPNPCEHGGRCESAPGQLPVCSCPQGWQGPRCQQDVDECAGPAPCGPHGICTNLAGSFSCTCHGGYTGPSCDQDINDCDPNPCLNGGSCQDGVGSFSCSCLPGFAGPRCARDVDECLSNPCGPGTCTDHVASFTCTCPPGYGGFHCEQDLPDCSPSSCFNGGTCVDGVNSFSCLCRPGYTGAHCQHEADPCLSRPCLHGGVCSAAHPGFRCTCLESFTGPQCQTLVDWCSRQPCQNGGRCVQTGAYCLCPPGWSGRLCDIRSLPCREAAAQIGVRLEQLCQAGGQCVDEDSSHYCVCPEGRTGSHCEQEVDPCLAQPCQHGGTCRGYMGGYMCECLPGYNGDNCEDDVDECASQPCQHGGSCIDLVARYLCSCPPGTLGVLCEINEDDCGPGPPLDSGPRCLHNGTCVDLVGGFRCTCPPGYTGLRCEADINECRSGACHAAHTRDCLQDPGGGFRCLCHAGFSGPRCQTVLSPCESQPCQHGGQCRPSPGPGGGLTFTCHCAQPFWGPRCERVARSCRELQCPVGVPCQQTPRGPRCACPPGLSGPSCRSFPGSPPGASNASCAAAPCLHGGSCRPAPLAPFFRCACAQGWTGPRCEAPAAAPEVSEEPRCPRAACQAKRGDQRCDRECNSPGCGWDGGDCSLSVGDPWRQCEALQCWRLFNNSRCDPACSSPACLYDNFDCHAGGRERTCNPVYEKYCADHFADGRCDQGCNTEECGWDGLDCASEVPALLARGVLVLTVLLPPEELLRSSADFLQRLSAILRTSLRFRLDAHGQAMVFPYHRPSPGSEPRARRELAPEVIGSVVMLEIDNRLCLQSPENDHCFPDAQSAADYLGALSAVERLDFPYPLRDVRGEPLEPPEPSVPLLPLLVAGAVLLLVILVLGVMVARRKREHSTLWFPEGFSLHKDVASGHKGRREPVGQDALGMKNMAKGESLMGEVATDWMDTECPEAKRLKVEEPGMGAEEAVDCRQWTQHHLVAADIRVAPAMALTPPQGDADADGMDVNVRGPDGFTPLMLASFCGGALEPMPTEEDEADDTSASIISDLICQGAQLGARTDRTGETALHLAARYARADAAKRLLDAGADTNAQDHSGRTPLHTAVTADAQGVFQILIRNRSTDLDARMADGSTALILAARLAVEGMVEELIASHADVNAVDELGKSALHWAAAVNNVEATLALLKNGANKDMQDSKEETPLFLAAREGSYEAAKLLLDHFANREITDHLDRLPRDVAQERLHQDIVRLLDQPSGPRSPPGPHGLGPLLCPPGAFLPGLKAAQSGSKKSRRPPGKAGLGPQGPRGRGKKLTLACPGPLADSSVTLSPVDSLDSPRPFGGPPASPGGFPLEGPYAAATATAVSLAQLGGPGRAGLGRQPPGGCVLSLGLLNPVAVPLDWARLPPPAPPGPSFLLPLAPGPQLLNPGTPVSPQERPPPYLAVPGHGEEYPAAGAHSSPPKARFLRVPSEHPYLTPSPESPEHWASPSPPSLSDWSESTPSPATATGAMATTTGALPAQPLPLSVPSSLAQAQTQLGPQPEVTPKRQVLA

For `C=CC[C@]1(C(=O)N2CCCCC2)N=C(c2ccc(OCCCO)cc2)O[C@H]1c1ccccc1N=[N+]=[N-]`, the composite z-score in assay [1] was 1.58; in [5] it was 3.44; in assay [7], 0.619; in assay [8] it was 1.17; in assay [9], 1.08; in assay [10], 0.561. Besides, the composite z-score came to 1.55 in assay [11]; 1.26 in assay [12]; 1.42 in [13]; 0.975 in assay [15]; 1.27 in assay [16]; 0.292 in [17]. The composite z-score is 1.3 in assay [18], -0.0913 in [19] and 1.06 in assay [20]. In addition, the z-score in assay [2] was -0.534 (inactive); in assay [3], -1.18 (inactive); in assay [4] it was 0.946 (inactive); in [6], 0.208 (inactive); in assay [14] it was -0.461 (inactive).

On to `CCOC(=O)C[C@H]1[C@H](OC(=O)c2cc3ccccc3oc2=O)[C@@H](NC(=O)c2ccc3ccccc3c2)c2cc(OCCCO)ccc2N1C(=O)c1ccc2ccccc2n1`, for which the composite z-score in assay [1] was 0.154; in [5], 0.868; in assay [7], -0.225; in assay [8] it was 0.956; in [9], 1.03; in assay [10], 0.0768. The composite z-score in assay [11] is 0.209; in [12], 0.0447; in assay [13], -0.19; in [15] it was 0.876; in assay [16], 0.4; in assay [17] it was 0.573. Moreover, the composite z-score in assay [18] came to 1.09; in [19] it was 0.858; in assay [20], 0.392. In addition, the z-score was -0.653 (inactive) in [2]; -0.777 (inactive) in [3]; -0.31 (inactive) in assay [4]; 2.45 (inactive) in assay [6]; -0.017 (inactive) in assay [14].

In the case of `C=CCN1C(=O)[C@@]2(Cc3ccccc3)N=C(c3ccc(OCCCO)cc3)O[C@H]2c2ccccc21`, the composite z-score in assay [1] amounted to 1.36; in assay [5], 2.77; in [7] it was 0.44; in [8] it was 0.293; in assay [9], 1.08; in [10], 0.031. Moreover, the composite z-score in assay [11] was 1.59; in assay [12] it was 1.07; in [13] it was 1.19; in assay [15], 0.534; in [16] it was 0.876; in [17] it was 0.96. In addition, the composite z-score came out at 0.956 in assay [18], 0.613 in assay [19] and 0.965 in assay [20]. The z-score in [2] was -0.772 (inactive); in [3] it was -5.06 (inactive); in assay [4] it was 1.63 (inactive); in [6] it was 0.612 (inactive); in [14], -0.298 (inactive).

For `O=C(NCC(O)CO)[C@]1(Cc2ccccc2)N=C(c2ccc(OCCCO)cc2)O[C@@H]1c1ccccc1` (stereo not given in full), the composite z-score in assay [1] was 1.26; in assay [5], 3.43; in assay [7], 0.595; in [8], -0.574; in assay [9], -0.0954; in assay [10] it was 0.107. Further, the composite z-score in assay [11] is 1.51; in assay [12], 1; in assay [13], 0.955; in assay [15], -0.23; in assay [16], -0.0255; in assay [17] it was -1.25. Also, the composite z-score is -0.376 in assay [18], -0.197 in [19] and 0.148 in [20]. Besides, the z-score in [2] was -1 (inactive); in [3], -1.56 (inactive); in assay [4], -1.81 (inactive); in assay [6] it was 0.897 (inactive); in assay [14], -1.47 (inactive).

Regarding `CO[C@@H]1COC(=O)CC=C[C@H](C)COC(=O)[C@H](Cc2ccccc2)NC(=O)CC=C[C@H]1C`, the composite z-score in assay [1] is 1.48; in assay [5], -0.844; in [7], -0.399; in [8] it was 1.6; in assay [9], 0.202; in assay [10], -0.0773. Also, the composite z-score in assay [11] was 0.534; in assay [12] it was -1.19; in assay [13], -1.74; in [15], 0.472; in assay [16], 0.622; in [17], 1.03. Also, the composite z-score came to 1.25 in [18], 2.22 in assay [19] and 1.36 in assay [20]. Also, the z-score in assay [2] is -0.346 (inactive); in assay [3], -0.867 (inactive); in [4] it was -1.61 (inactive); in assay [6], -0.0298 (inactive); in assay [14] it was -0.912 (inactive).

`CCOC(=O)[C@H]1C/C=C/C[C@H](C(=O)OCC)C(=O)O[C@H]2[C@@H](OC)O[C@H](CO)[C@@H](OC(=O)Nc3ccc(Br)cc3)[C@@H]2OC1=O`: the composite z-score is 1.54 in [1]; 2.93 in assay [5]; 0.45 in [7]; 0.933 in assay [8]; 0.869 in [9]; -0.121 in assay [10]. Also, the composite z-score is 0.895 in assay [11]; -0.0855 in [12]; 0.68 in assay [13]; 0.217 in [15]; 1.02 in assay [16]; 0.047 in assay [17]. In addition, the composite z-score came out at 0.576 in assay [18], 0.251 in assay [19] and 0.706 in assay [20]. Also, the z-score was 0.343 (inactive) in assay [2]; -2.37 (inactive) in assay [3]; 31.7 (active) in assay [4]; 2.91 (inactive) in assay [6]; -3.54 (inactive) in assay [14].

Take `CO[C@H]1COC(=O)[C@@H](C)NC(=O)CC=C[C@@H](C)[C@H](OC)COC(=O)CC=C[C@@H]1C`: the composite z-score in assay [1] was 1.55; in [5], -0.619; in assay [7], -0.28; in [8], 1.52; in assay [9] it was 0.134; in assay [10], -0.299. The composite z-score was -1.61 in [11]; -0.994 in assay [12]; -1.7 in assay [13]; 0.518 in assay [15]; 0.442 in assay [16]; -0.805 in [17]. The composite z-score in [18] was 1.34; in assay [19], 1.2; in assay [20] it was 1.62. Also, the z-score in [2] is -1.66 (inactive); in [3], -2.03 (inactive); in assay [4] it was -1.67 (inactive); in assay [6] it was 1.25 (inactive); in assay [14], -1.59 (inactive).

As to `CO[C@H]1COC(=O)[C@@H](C)COC(=O)[C@H](Cc2ccccc2)NC(=O)CC=C[C@H]1C`, the composite z-score in [1] is 0.525; in assay [5], -0.274; in assay [7], -0.302; in assay [8], 1.26; in [9], 0.722; in assay [10], -0.188. In addition, the composite z-score in [11] was 0.7; in assay [12], -0.416; in assay [13], -1.09; in [15], 0.457; in assay [16] it was 0.0364; in assay [17], 1.04. The figures for the composite z-score in [18], in assay [19] and in [20] were 1.06, 1.5 and 1.15, respectively. In addition, the z-score in assay [2] was -0.662 (inactive); in assay [3], -1.25 (inactive); in assay [4], -0.544 (inactive); in assay [6] it was 0.331 (inactive); in assay [14], -0.776 (inactive).
